The text below walks through data of PubChem BioAssay (NCI).

Structures are written as SMILES. About 79,000 compounds went through this panel and 15% of them were active in at least one assay; those are over-represented in the sample as a whole. Unmarked numbers belong to inactive results. Calls of active or inactive are those of the source. Rule as the data show it: active = growth inhibition above about 70%; inactive = the rest.

The first assay can be described thus: NCI Yeast Anticancer Drug Screen. Data for the rad50 strain (AID 155).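 Also: 0% = growth of vehicle-only cultures of the same strain.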 The following applies: S. cerevisiae rad50 strain growth inhibition; at 50.0 µM; active compounds read high. In a few lines: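 Readout: growth inhibition relative to vehicle-treated cultures. Compound exposure was carried out in a genetically defined yeast strain deficient in DNA damage repair.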
Take `O/N=C(/Cc1ccccc1)c1ccccc1`: the growth inhibition is 26.6%. For `CC(CS(C)(=O)=O)S(=O)(=O)O` (configuration not stated), the growth inhibition was -6.25%. In the case of `CC(C)C(Nc1ncnc2nc[nH]c12)C(=O)O` (configuration not stated), the growth inhibition is -25.6%.

Turning to `CC(=O)Oc1ccc2c(c1)CC[C@@H]1C2[C@@H](O[N+](=O)[O-])C[C@@]2(C)C1CC[C@@H]2O[N+](=O)[O-]` (some centres not stated), the growth inhibition is 24.4%. For the molecule `COc1ccc([N+](=O)[O-])cc1N=NN(C)C`, the growth inhibition was -1.9%. Consider `Clc1ccc(-c2csc3nc(-c4cccs4)nn23)cc1`, for which the growth inhibition was -0.05%. Turning to `CC1(C)C(=O)/C=C\C(=O)C(C)(C)C(=O)/C=C\C(=O)C(C)(C)C(=O)/C=C\C(=O)C(C)(C)C(=O)/C=C\C1=O`, the growth inhibition was 12.1%. As for `O=C(O)CC12C3C4C5C3C1C5C42` (configuration not stated), the growth inhibition was 24.1%. Regarding `O=c1c2ccccc2c2nccn2c2ccccc12`, the growth inhibition is 13.8%. For `CC(C)CNC(=S)N/N=C/c1ccc(C(C)C)cc1`, the growth inhibition is -19.6%. For `Cc1nc2c(sc(=S)n2-c2ccccc2)c2nc3ccccc3n12`, the growth inhibition was -9.35%. For `Oc1nc2nc[nH]n2c1N=Nc1ccccc1`, the growth inhibition was -22.7%. Regarding `O=C1C=C(Nc2ccc(Br)cc2)c2ccccc2C1=O`, the growth inhibition was 36.3%. For `Cc1ccc(-c2cc(=O)c3cccc(CC(=O)O)c3o2)cc1`, the growth inhibition was 47.4%.

Turning to `O=C(Nc1c(Cl)cccc1Cl)Nc1c(Cl)cccc1Cl`, the growth inhibition was -0.95%. On to `CCOP(=O)(OCC)C(C(=O)OC)C(=O)C(=O)Nc1cccc([N+](=O)[O-])c1` (configuration not stated), for which the growth inhibition is 7.8%. Same read-out and setting: then `O=C1C2CCC(C2)C1CN1CCOCC1` (configuration not stated), with -10.7%; and `CNC(=O)C1CCC(CC2CCCCC2)CC1` (configuration not stated), with 45.4%; and `O=C(O)c1cccc(C(=O)O)[n+]1[O-]`, with 6.05%. On to `OCCOc1ccccc1-c1ccccc1`, for which the growth inhibition is -28.6%. As for `N#C/C(=C(/Cc1ccc(F)cc1)NP(=O)(c1ccccc1)c1ccccc1)c1ccc(F)cc1`, the growth inhibition is 10.9%. The same measure, in the same setting: then `C=CCCCCCCCCC(=O)NC(C)C(C)(C)C` (configuration not stated), with 29.9%.

The nature of a further assay: NCI Yeast Anticancer Drug Screen. Data for the mec2-1 strain (AID 157). The following applies: S. cerevisiae mec2-1 strain, at 50.0 µM, active compounds read high. Put shortly:
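Cells of the genetically defined mec2-1 yeast strain are incubated with test compound. Inhibition of growth is calculated against vehicle-treated controls.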
For `CN(C)S(=O)(=O)c1ccc(Cl)cc1`, the growth inhibition was -4.4%.

With `COc1cc([N+](=O)[O-])c(C)cc1Br`, the growth inhibition was 3.75%. As to `Cc1cc(C)c(S(=O)(=O)c2cccs2)c(C)c1`, the growth inhibition was -10.2%. For the molecule `Cc1ccc(C(C)C)c(OC(=O)NCCCCCCNC(=O)Oc2cc(C)ccc2C(C)C)c1`, the growth inhibition is -4.2%. For the molecule `O=C1c2ccccc2SC[C@@H]2CCCN12`, the growth inhibition is -7.75%. For the molecule `CCCCCCCCCCCCCCCCCCN(C)CC(COC)OP(=O)([O-])OCC[N+](C)(C)C` (configuration not stated), the growth inhibition is 14.3%. As to `Cc1ccc(C(O)/C(=N/N)c2nc3ccc([N+](=O)[O-])cc3[nH]c2=O)cc1` (configuration not stated), the growth inhibition was -20.1%. For `Cc1cc2c(=O)cc(-c3ccccc3)oc2c(C(=O)O)c1C`, the growth inhibition was -8.55%. The same measure, in the same setting: then `NC(=O)CSCC(=O)O`, with -6.2%. Turning to `CCn1c2ccccc2c2cc(N)c(N=Nc3ccc(-c4ccc(N)c(OC)c4)cc3OC)cc21`, the growth inhibition was 0.65%.

Take `O=C(Nc1cccc(C(=O)NCCCO)c1)/C(=C/c1ccccc1)NC(=O)c1ccccc1`: the growth inhibition was -1.85%. As for `O=c1ccc(-c2ccccc2)n[nH]1`, the growth inhibition was -0.2%. On the same count and under the same terms, then `CCc1ccc(N=Nc2c(F)c(F)c(N)c(F)c2F)cc1`, with -11.3%; and `Nc1cc(=O)n(-c2ccccc2)nc1Cl`, with 4.4%. Turning to `Oc1ccccc1C1SC(c2ccccc2O)SC(c2ccccc2O)S1` (configuration not stated), the growth inhibition was 96% (active). With `O=C(Nc1cccc2ccccc12)O/N=C/c1ccccn1`, the growth inhibition was -3.4%. Still for that read-out and setting: then `CC(C)(C)[N+](=O)[O-]`, with -27.1%; and `N#CCN1CCOCC1`, with -1.55%.

In the case of `O/N=C(/Cc1ccccc1)c1ccccc1`, the growth inhibition was 33.6%. As for `CC(CS(C)(=O)=O)S(=O)(=O)O` (configuration not stated), the growth inhibition is -20.4%. On to `CC(C)C(Nc1ncnc2nc[nH]c12)C(=O)O` (configuration not stated), for which the growth inhibition is -15.2%. The same measure, in the same setting: then `CC(=O)Oc1ccc2c(c1)CC[C@@H]1C2[C@@H](O[N+](=O)[O-])C[C@@]2(C)C1CC[C@@H]2O[N+](=O)[O-]` (some centres not stated), with 7.9%. As for `COc1ccc([N+](=O)[O-])cc1N=NN(C)C`, the growth inhibition was -11.7%. As for `Clc1ccc(-c2csc3nc(-c4cccs4)nn23)cc1`, the growth inhibition was -16.6%. `CC1(C)C(=O)/C=C\C(=O)C(C)(C)C(=O)/C=C\C(=O)C(C)(C)C(=O)/C=C\C(=O)C(C)(C)C(=O)/C=C\C1=O`: the growth inhibition was 0.25%. For the molecule `O=C(O)CC12C3C4C5C3C1C5C42` (configuration not stated), the growth inhibition was 17.1%. With `O=c1c2ccccc2c2nccn2c2ccccc12`, the growth inhibition was 3%.

Turning to `CC(C)CNC(=S)N/N=C/c1ccc(C(C)C)cc1`, the growth inhibition is -13.4%. In the case of `Cc1nc2c(sc(=S)n2-c2ccccc2)c2nc3ccccc3n12`, the growth inhibition was -15.7%.

As for `Oc1nc2nc[nH]n2c1N=Nc1ccccc1`, the growth inhibition is -12.9%. For the molecule `O=C1C=C(Nc2ccc(Br)cc2)c2ccccc2C1=O`, the growth inhibition is -1.95%. On the same count and under the same terms, then `Cc1ccc(-c2cc(=O)c3cccc(CC(=O)O)c3o2)cc1`, with -38.9%; and `O=C(Nc1c(Cl)cccc1Cl)Nc1c(Cl)cccc1Cl`, with -4.85%; and `CCOP(=O)(OCC)C(C(=O)OC)C(=O)C(=O)Nc1cccc([N+](=O)[O-])c1` (configuration not stated), with -5.85%. In the case of `O=C1C2CCC(C2)C1CN1CCOCC1` (configuration not stated), the growth inhibition is 3.25%. On to `CNC(=O)C1CCC(CC2CCCCC2)CC1` (configuration not stated), for which the growth inhibition was 49.5%. For the molecule `O=C(O)c1cccc(C(=O)O)[n+]1[O-]`, the growth inhibition was -22.6%.

Consider `OCCOc1ccccc1-c1ccccc1`, for which the growth inhibition is -14.3%.

`N#C/C(=C(/Cc1ccc(F)cc1)NP(=O)(c1ccccc1)c1ccccc1)c1ccc(F)cc1`: the growth inhibition is -3.7%. The same measure, in the same setting: then `C=CCCCCCCCCC(=O)NC(C)C(C)(C)C` (configuration not stated), with 19.8%.
